In the library only some 0.3% were active in any assay of this set; here they are far more common.
mcGAS lum = mouse cGAS inhibition by luminescence; Q8C6L5; recombinant cGAS, Kinase-Glo ATP depletion luminescence; inhibition, % at 12.5 µM; 160,000 compounds, 0.15% hits; AID 1259399;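 further: 0% = negative control wells and 100% = reference inhibitor with no enzyme activity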
Target sequence (Q8C6L5 whole entry, looked up): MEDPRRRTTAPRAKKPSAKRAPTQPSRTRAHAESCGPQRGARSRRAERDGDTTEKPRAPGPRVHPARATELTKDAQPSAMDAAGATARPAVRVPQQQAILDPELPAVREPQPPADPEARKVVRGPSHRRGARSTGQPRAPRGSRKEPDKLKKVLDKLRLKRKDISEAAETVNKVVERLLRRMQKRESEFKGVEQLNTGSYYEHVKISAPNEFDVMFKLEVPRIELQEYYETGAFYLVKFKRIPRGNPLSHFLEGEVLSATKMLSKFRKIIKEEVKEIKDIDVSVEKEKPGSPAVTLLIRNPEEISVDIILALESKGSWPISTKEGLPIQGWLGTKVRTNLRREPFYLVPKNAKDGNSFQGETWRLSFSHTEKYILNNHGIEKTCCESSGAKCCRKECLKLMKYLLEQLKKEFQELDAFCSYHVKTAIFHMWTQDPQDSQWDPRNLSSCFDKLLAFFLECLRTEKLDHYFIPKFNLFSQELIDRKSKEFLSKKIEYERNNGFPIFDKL
NPYLR7 agonist = mosquito NPYLR7 agonism. HEK293T NPYLR7/Galpha15, GCaMP6s calcium fluorescence. activation, % at 10 µM. 270,000 compounds, 0.15% hits. AID 1259423; in the data active means activation above about 40%;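 further: 0% = vehicle and 100% = reference agonist at the receptor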
hcGAS lum = blocks human cGAS activity; recombinant h-cGAS, ATP depletion, Kinase-Glo luminescence; inhibition, % at 12.5 µM; 290,000 compounds, 0.081% hits; AID 1259398;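 further: 0% = vehicle reaction and 100% = reaction without DNA for no activity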
Starred values were filed as active, the others as inactive; x = no result shown; + = active, no number. Unless noted, no stated cut-off is given here; in the data, active means inhibition above about 40%; inactive means the rest.

SMILES	mcGAS lum	NPYLR7 agonist	hcGAS lum
O=[N+]([O-])c1ccccc1-n1nc2c3nonc3ccc2[n+]1[O-]	-5.7	0.8	-5.2
CN1C(=O)NC(c2cccc(Cl)c2Cl)C2=C1CN(CCC(=O)NCc1ccco1)C2=O (centres undefined)	-3.9	0.0	-5.2
CN(C)/C=C1\C(=O)N(c2c(Cl)cccc2Cl)c2cc(C=C(C#N)C#N)ccc21	x	125.2*	-37.8
COc1ccc(-c2ccc(N)nc2)c(C)c1	x	21.4	-1.9
CCOc1ccc(-c2c(C)[n+]3c(n2-c2ccc(OCC)cc2)CCCCC3)cc1	x	-0.3	-0.8
CC(C)(C)Oc1ccc(NC(=O)NCCc2ccc(O)cc2)cc1	x	-0.8	-5.9
CS(=O)(=O)Nc1nc2n(n1)C(c1ccccc1)CC(c1ccc(Cl)cc1)=N2 (centres undefined)	x	65.8*	-0.1
CC(=O)NCCc1ccc(O)c(O)c1	-0.7	87.5*	-6.5
O=C1c2ccccc2C(=O)C1c1nccc2ccccc12	x	0.1	-5.0
COc1cccc2c1C(=O)c1ccccc1C2=O	-3.0	-3.9	1.5
Cc1cccc(CNC(=O)Cn2c(=O)oc3cccnc32)c1	x	-7.0	-3.3
COc1ccccc1-c1cc(C(=O)NCCCN2CCOCC2)n2nc(-c3ccccc3)cc2n1	-8.3	x	-5.1
CC(C)(C)CC(=O)Nc1ccc(N2CCC(Cc3ccccc3)CC2)c(C(=O)NCCN2CCOCC2)c1	-5.0	-6.1	-11.6
COc1ccc(Nc2nnc(-c3cc4cc(Cl)ccc4oc3=O)s2)c(OC)c1	-4.1	-10.3	-4.5
COCCn1nc(C)c(NC(=O)C(=O)Nc2cccc(C(C)C)c2)c1C	x	0.9	-1.0
O=S(=O)(Nc1nc2n(n1)C(c1ccccc1)CC(c1ccccc1)=N2)c1ccccc1 (centres undefined)	-2.6	24.8	-9.2
CCN1C(=O)/C(=C\c2ccc(-c3ccccc3C(=O)O)o2)N(CC)C1=S	-7.7	-0.6	-7.4
CC(=O)Nc1ccc(NC(=O)CSc2nc3c(-c4ccccc4)c(C)nn3c(=O)[nH]2)cc1	-4.1	8.3	28.8
CCC(=O)Nc1sc2c(c1-c1nc3ccccc3s1)CCN(CC)C2	100.3*	27.6	73.1*
O=C1/C(=C/c2csnn2)CCOc2cc(Br)ccc21	53.0*	13.0	-5.9
CCC(C)n1cc(/C=C2/C(=O)NC(=O)N(c3ccc4c(c3)OCO4)C2=O)c2ccccc21 (centres undefined)	x	51.5*	-0.1
O=c1c2c3c(sc2ncn1N=Cc1cccs1)CCCC3	x	1.0	-8.6
O=C(CN1CCOC1=O)N1CCCC(OCc2ccccc2)C1 (centres undefined)	x	22.1	-5.1
CCOC(=O)c1c(NC(=O)CCN2C(=O)c3ccccc3C2=O)sc2c1CCCCC2	-4.2	-4.8	-3.1
CN1CCC(C)(CN2CCCC(CNC(=O)c3ccsc3)C2)CC1 (centres undefined)	-4.3	x	-4.2
SMILES	mcGAS lum	NPYLR7 agonist	hcGAS lum
O=C1/C(=C/c2ccc(-c3cccc(Cl)c3)o2)NC(=S)N1c1ccccc1	-0.4	4.3	-2.9
O=C(/C=C/c1ccc(Cl)cc1Cl)n1cccn1	43.7*	-10.4	4.0
CO[C@@]12CC[C@@H](OCC(=O)O)C[C@@H]1N(C(=O)Cn1cc(C)cn1)CC2	-5.7	x	-8.7
C#CCN(Cc1ccco1)C(=O)NCC(c1ccccc1OC)N1CCCC1 (centres undefined)	x	-2.3	-6.2
COc1ccc(C2=NN(C(=O)CN3CCC4(CC3)OCCO4)C(c3ccccc3OC)C2)cc1 (centres undefined)	-3.4	14.3	78.3*
N#CC1C(=N)Oc2cc(N)ccc2C1c1ccc(Cl)cc1Cl (centres undefined)	x	5.6	-7.4
CC(Cn1ccnc1)NC(=O)NCC(C)(C)c1ccccc1F (centres undefined)	x	0.0	43.4*
Cc1cc(C)n(C(C)C(=O)NCC(C)(O)c2ccsc2)n1 (centres undefined)	x	-8.0	6.9
CC(=O)N1CCCC(Cn2cnc3sccc3c2=O)C1 (centres undefined)	x	11.4	1.5
COc1ccccc1-c1cc(C(=O)NCCCN2CCOCC2)n2nc(-c3ccc(Cl)cc3)cc2n1	41.7*	16.9	-1.5
O=[N+]([O-])c1ccc2nc(-c3nc4ccc([N+](=O)[O-])cc4[nH]3)[nH]c2c1	x	3.8	-6.9
COc1ccc2oc(=O)c(-c3nnc(Nc4cc(Cl)ccc4OC)s3)cc2c1	-4.1	55.8*	-9.8
COCc1cc(C)nc(N/N=C\c2cc(I)c(OC)c(OC)c2)c1C#N	-4.6	-1.9	-2.9
NN1C(=O)c2cccc3c(N4CCOCC4)ccc(c23)C1=O	x	3.6	-3.4
COc1cccc(OC)c1OCCCOc1ccc([N+](=O)[O-])cc1	x	-5.2	-0.8
O=C(COCc1ccccc1)N1CCc2ccccc2C1c1ccccc1F (centres undefined)	-3.7	-3.9	-2.1
COc1ccccc1C1CC(c2cccc(F)c2)=NN1C(=O)CN1CCC2(CC1)OCCO2 (centres undefined)	-4.2	1.9	-3.9
O=[N+]([O-])c1cccc(C(Nc2nc3c(s2)CCCC3)c2ccc3cccnc3c2O)c1 (centres undefined)	2.0	-2.4	41.9*
CSc1nc2nc(C)c(CCC(=O)NCCc3ccccc3)c(C)n2n1	x	2.5	-4.4
O=C1NC(=S)NC(=O)C1=Cc1ccc(-c2cc([N+](=O)[O-])ccc2O)o1	42.1*	-15.6	51.2*
Cc1ccnc(SCc2cc(=O)c(OC(=O)COc3ccc(F)cc3)co2)n1	-1.4	-15.8	1.3
Cn1c(-c2ccncc2)nn(CN2CCN(c3ccccc3)CC2)c1=S	x	8.1	-4.3
CC(C)c1cc(C(=O)NCc2noc(-c3cccs3)n2)n(C)n1	x	5.2	-1.0
O=c1ccccn1Cc1nc(-c2cc(Br)cs2)no1	-15.7	15.7	-7.2
Cc1cc(C(=O)NCCc2ccccc2)n2nc(C(C)(C)C)cc2n1	-4.7	17.9	-5.7
SMILES	mcGAS lum	NPYLR7 agonist	hcGAS lum
Cn1c(/C(C#N)=C/c2ccc(N3CCOCC3)o2)nc2ccccc21	x	125.8*	-18.1
COc1ccc(N2CCN(c3cc(C(=O)NCCC4=CCCCC4)c4ccccc4n3)CC2)cc1	-5.4	22.2	-2.5
Cn1c(=O)c2c(-c3cccc(F)c3)c(NCCc3ccccc3)oc2n(C)c1=O	0.7	4.8	5.7
NC(=NCCC[C@H](N)C(=O)O)NO	57.7*	-0.5	-2.9
COC(=O)c1cc(-c2ccccc2)sc1NC(=O)CCCl	-3.8	-4.2	-4.5
CCN1CCc2c(sc(NC(=O)c3ccc(C(C)=O)cc3)c2-c2nc3ccccc3s2)C1	1.6	20.0	7.1
O=C(CSc1nc2c(cnn2CCO)c(=O)[nH]1)Nc1cc(C(F)(F)F)ccc1Cl	x	8.1	-0.9
O=c1cc(-c2cc(O)c(O)c(O)c2)oc2cc(O)cc(O)c12	x	21.9	21.9
COc1ccc(Nc2nnc(-c3cc4c(ccc5ccccc54)oc3=O)s2)c(OC)c1	-4.0	0.6	-5.9
C=CCNC(=O)NC1CCN(c2ccccc2C(=O)NCCOC)CC1	-5.0	-1.0	-4.8
C=CCOC(=O)C1=C(C)Nc2nc(SCC(C)C)[nH]c(=O)c2C1c1ccc(C(=O)OC)cc1 (centres undefined)	-9.3	5.4	-6.3
O=C(Nc1ccc(Cl)cn1)c1[nH]ncc1[N+](=O)[O-]	x	0.9	60.5*
NC(=O)c1cc(-c2ccccc2)sc1NC(=O)CCl	81.5*	-7.9	3.7
C#CCOCC(O)CN(Cc1cccn1Cc1ccccc1C)C1CC1 (centres undefined)	41.1*	35.2	-4.6
